Data as given in PubChem BioAssay (NCATS).
Results filed as inconclusive are left out. The source made the active and inactive calls. Unless noted, calls follow the shape of the dose curve; as a rule, active = well fitted curve in the direction sought with a large enough effect; inconclusive = small, poorly fitted or top-dose-only effect, or another doubt; inactive = no such curve, though single readings can be large; an effect the other way counts as inactive or inconclusive.

Tests used:
[1] = Validation of Assay for Modulators of Lamin A Splicing (AID 1459; active = well fitted curve in the direction sought with a large enough effect in the signal ratio; the % refers to the signal ratio;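 also: cells exposed to compound for two days before reading; 0% is about no effect; ratio rise marks activators and ratio drop marks inhibitors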)
Method in brief: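 Readout: ratio of GFP (500-530 nm) to RFP (575-640 nm) total object intensity by 488 nm laser-scanning cytometry after 48 hrs. Cells were HeLa S3 clones carrying lamin A-EGFP minigene plus DsRed2 viability reporter; vehicle 0.5% DMSO final.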

[2] = qHTS Assay for Lipid Storage Modulators (AID 1519; calls by dose curve); conditions: Drosophila S3 cells, BODIPY lipid droplet/cell ratio, laser cytometry, cells loaded with oleic acid
Method in brief: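 Cells seeded at 5,000 per well were treated with compounds over a concentration series and loaded with oleic acid (400 uM, as added). Lipid droplet fluorescence (488 nm excitation, 500-530 nm channel) was read by laser-scanning cytometry and normalized to 20 uM Triacsin C.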

[3] = Counterscreen for APE1 Inhibitors: Fluorescent Dye Displacement Validation Assay (AID 1707);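 also: plate controls were ThO with dsDNA and no compound for no effect and ThO without dsDNA for full effect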
Method in brief: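 Signal: ThO fluorescence (ex 480 nm/em 540 nm) on binding 50 nM dsDNA; displacement by test compound reduces it. Conditions: 250 nM dye, 50 mM Tris-HCl pH7.5, 2 mM MgCl2, 50mM NaCl, 0.01% Tween-20.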

[4] = molecular target: Endonuclease 4 (Escherichia coli (strain K12)) (UniProt P0A6C1); assay: Counterscreen for APE1 Inhibitors: qHTS Validation Assay for Inhibitors of Endonuclease IV (AID 1708); also: % is scaled to controls: 0 for no effect and ±100 for the full control effect
Method in brief: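 Read-out: fluorescence rise (ex 525/em 598 nm) from incision of a TAMRA/BHQ-2 double-stranded THF abasic-site substrate (50 nM), measured kinetically; third-minus-first read difference gave reaction progress. Enzyme 2 nM.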

[5] = qHTS for differential inhibitors of proliferation of Plasmodium falciparum line 7G8 (AID 1815);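 also: potency is read from the fitted curve at half-maximal effect; parasite growth measured after three days of incubation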
[6] = qHTS for differential inhibitors of proliferation of Plasmodium falciparum line GB4 (AID 1816); conditions: Potency: Plasmodium falciparum GB4 proliferation inhibition;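 also: potency is read from the fitted curve at half-maximal effect; parasite growth measured after 72 h incubation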
[7] = qHTS for differential inhibitors of proliferation of Plasmodium falciparum line D10 (AID 1877);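 also: parasites grown with compound for 72 h before DNA staining; plate controls were vehicle wells for no effect and reference inhibitor wells for full effect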
[8] = qHTS for differential inhibitors of proliferation of Plasmodium falciparum line W2 (AID 1883); conditions: Potency: Plasmodium falciparum W2 proliferation inhibition;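 also: potency is read from the fitted curve at half-maximal effect; parasites grown with compound for 72 h before lysis and staining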
[9] = qHTS for differential inhibitors of proliferation of Plasmodium falciparum line HB3 (AID 1886); conditions: Potency: Plasmodium falciparum HB3 proliferation inhibition;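 also: parasites grown with compound for 72 h before SYBR Green readout; plate controls were vehicle for no effect and reference inhibitor for full effect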
[10] = molecular target: Ferritin light chain (Equus caballus) (UniProt P02791); assay: qHTS Validation Assay for Identification of Novel General Anesthetics (AID 2323); also: % is scaled to controls: 0 for no effect and ±100 for the full control effect
Method in brief: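 10 uM horse-spleen apoferritin + 1-AMA (50% saturated, PBS); cpd pin-transferred, 10 min RT. Ex 380/Em 535 nm endpoint. Activity normalized between free 1-AMA and 1-AMA/apoferritin; 4-parameter Hill fit of concentration-response.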

[11] = molecular target: ATP-dependent DNA helicase Q1 (Homo sapiens) (UniProt P46063); assay: qHTS Validation Assay for Inhibitors of RecQ-Like Dna Helicase 1 (RECQ1) (AID 2353);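 also: plate controls were DMSO vehicle for no effect and enzyme-free control for full effect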
Method in brief: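 RECQ1T1 50 nM; forked duplex (20 bp + 30-nt ss tails) 200 nM, ATP 2 mM final; pH 8.0, 2 mM MgCl2, 2.5 ug/ml poly(dI-dC); 15 min compound preincubation; discontinuous kinetic read over 2 h at RT.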

[12] = Validation screen for inhibitors of Lassa infection (AID 463096; calls by dose curve; also: % is scaled to controls: 0 for no effect and ±100 for the full control effect)
[13] = Validation screen for small molecules that induce DNA re-replication in MCF 10A normal breast cells (AID 463097); also: 0% is about no effect; nearly all actives have a fitted effect of over 60% in size
Method in brief: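 250 MCF 10A cells/well; compound pin-transferred; 48 hr, 37 C, 5% CO2; Hoechst 40 min; imaged 405/500-530 nm. Hits = more high-intensity nuclei.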

[14] = Quantitative high throughput screen for delayed death inhibitors of the malarial parasite plastid, 96 hour incubation (AID 488745);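 also: luciferase-expressing P. falciparum in erythrocytes at 2% hematocrit and 0.1% parasitemia; % is scaled to controls: 0 for no effect and ±100 for the full control effect; nearly all actives have a fitted effect of over 70% in size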
Method in brief: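 Luciferase-expressing P. falciparum, infected RBCs 2% Hct/0.1% parasitemia (final); 96 h cpd exposure, 37 C, 5% CO2; RPMI 1640 + 0.5% Albumax, bicarbonate, gentamycin. Readout: luminescence loss = growth inhibition.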

[15] = molecular target: M-phase phosphoprotein 8 (Homo sapiens) (UniProt Q99549); assay: qHTS Validation Assay for Inhibitors for MPP8 Chromodomain Interactions with Methylated Histone Tails (AID 488949);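 also: AlphaScreen signal from MPP8 chromodomain bound to biotinylated H3K9me3 peptide; top concentration of the series differs between compounds; % is scaled to controls: 0 for no effect and ±100 for the full control effect; nearly all actives have a fitted effect of over 55% in size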
Method in brief: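 AlphaScreen read-out: streptavidin donor and nickel chelate acceptor beads (final 10 ug/mL), 30 min in the dark at RT. Complex of 50 nM MPP8 and 50 nM b-H3(1-18)K9me3 peptide had been exposed to compounds for 30 min beforehand.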

[16] = molecular target: Transient receptor potential cation channel subfamily V member 1 (Homo sapiens) (UniProt Q8NER1); assay: HTS Assay for Compounds that Act as Enhancers of the Vanilloid Receptor 1 (AID 488979); also: 0% is about no effect
Method in brief: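 TRPV1 cells loaded with Fluo-8 calcium dye; compound added and Ca2+ signal (ex 480/em 520 nm) followed 3 min, then capsaicin at EC20 added and read 2 more min to detect enhancement.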

[17] = molecular target: Thyrotropin receptor (Homo sapiens) (UniProt P16473); assay: qHTS Assay for Antagonists of the Thyroid Stimulating Hormone Receptor (AID 488980); also: 0% is about no effect
Method in brief: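 TSHR-HEK293 cells; 70 uM RO 20-1724 PDE inhibitor; compound + EC80 TSH (4 nM final); anti-cAMP cryptate antibody/cAMP-d2 in lysis buffer, 30 min RT; HTRF 665/620 nm read.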

[18] = molecular target: Thyrotropin-releasing hormone receptor (Homo sapiens) (UniProt P34981); assay: qHTS for Small Molecule Agonists and Allosteric Enhancers of Human TRH Receptor: Validation Screen for Agonists (AID 493127;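 active = calcium activation more than 3 SD above the typical response in the agonist read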;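 also: intracellular calcium rise by fluo-8 fluorescence before TRH EC20 addition; 0% is about no effect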); conditions: TRH receptor agonist cell assay; at 2 µM; stronger effect = higher value
Method in brief: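 Read-out: intracellular calcium release measured kinetically by FDSS (fluo-8, ex 480/em 530 nm), 1 reading/s after a 10-cycle baseline. TRHR cells, 2000/well, cultured 18 h at 33.5C, dye-loaded at room temp. Compound-evoked positive calcium signal flags agonists.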

[19] = molecular target: Galactokinase (Homo sapiens) (UniProt P51570); assay: qHTS Validation Assay for Inhibitors of Human Galactokinase (GALK) (AID 493189); also: 0% is about no effect
Method in brief: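 Luminescence from leftover ATP (Kinase-Glo Plus, 10 min) served as read-out after a 1 h room-temperature reaction of 5 nM GALK, 100 uM galactose and 35 uM ATP at pH8.0.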

[20] = Validation screen for small molecules that induce DNA re-replication in SW480 colon adenocarcinoma cells (AID 504364); also: 0% is about no effect
Method in brief: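 Read-out: total Hoechst intensity of nuclei by fluorescence scanning imager; hits raise the fraction of nuclei with elevated DNA content. Cells received compound for 48 hr at 37 C before a 40 min stain.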

[21] = molecular target: Voltage-gated inwardly rectifying potassium channel KCNH2 (Homo sapiens) (UniProt Q12809); assay: qHTS Assay for Small Molecule Inhibitors of the Human hERG Channel Activity (AID 588834);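 also: top concentration of the series differs between compounds; % is scaled to controls: 0 for no effect and ±100 for the full control effect; lower thallium flux fluorescence means stronger hERG block; nearly all actives have a fitted effect of over 50% in size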
Method in brief: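 Thallium-flux (FluxOR) read-out on FDSS: fluorescence read 10 s before and 2 min after stimulation buffer. hERG-BacMam-transduced U2OS cells, compound exposure about 10 min. AC50 by standard Hill equation.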

[22] = molecular target: Tumor susceptibility gene 101 protein (Homo sapiens) (UniProt Q99816); assay: qHTS Assay for Iinhibitors of HIV-1 Budding by Blocking the Interaction of PTAP/TSG101: Hit Validation (AID 651600); also: % is scaled to controls: 0 for no effect and ±100 for the full control effect; nearly all actives have a fitted effect of over 70% in size
Method in brief: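 Tsg101 binding domain 10 uM + FITC-PTAP peptide 50 nM (final), 10 mM HEPES pH 7.5/0.15 M NaCl/0.01% Tween 20/3 mM EDTA/0.1 mM TCEP; 20 min RT; FP read, FITC filters.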

[23] = system: Zika virus NS2B-NS3 protease (unlinked); assay: Optimization of GU AMC qHTS for Zika virus inhibitors: Unlinked NS2B-NS3 protease assay (AID 1347151);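 also: 0% = no-inhibitor control and -100% = no-enzyme control; nearly all actives have a fitted effect of over 80% in size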
Method in brief: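 Fluorescence read-out (340 nm ex / 450 nm em) of AMC peptide cleavage, taken immediately and after 15 min at room temperature (~20% conversion). Enzyme was the unlinked NS2B–NS3 complex at 25 nM in Tris pH 8.0 buffer.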

[24] = system: Zika virus NS2B-NS3 protease; assay: Primary screen GU AMC qHTS for Zika virus inhibitors (AID 1347154);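 also: 0% = no-inhibitor control and -100% = no-enzyme control; nearly all actives have a fitted effect of over 70% in size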
Method in brief: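 Unlinked Zika NS2B hydrophilic domain–NS3 protease complex at 25 nM in 10 mM Tris-HCl pH 8.0, 0.01% Tween 20, with an AMC peptide substrate. Fluorescence change (340/450 nm) over 15 min at room temperature, normalized to controls, fitted to 4-parameter Hill.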

[25] = Vero cells viability qHTS for Zika virus inhibitors (AID 1347167); also: % is scaled to controls: 0 for no effect and ±100 for the full control effect
Method in brief: (§1)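 qHTS titration; 24-48 h compound exposure, 37 degrees C/5% CO2; DMEM, 4% FBS; CellTiter Glo ATP luminescence.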

[26] = HepG2 cells viability qHTS for Zika virus inhibitors (AID 1347168); also: % is scaled to controls: 0 for no effect and ±100 for the full control effect
Method in brief: as §1

[27] = Tertiary RLuc qRT-PCR qHTS assay for Zika virus inhibitors (AID 1347169); also: top concentration of the series differs between compounds; % is scaled to controls: 0 for no effect and ±100 for the full control effect; nearly all actives have a fitted effect of over 55% in size
Method in brief: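 Luminescence read-out: live-cell Renilla luciferase substrate applied to infected Vero cells, signal measured after 1-1.5 hrs. Cells had received compound before ZIKV-RLuc (Cambodian strain, MOI 1-2) infection and were incubated 48-72 hrs at 37 degrees C.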

Sequence of Ferritin light chain (Equus caballus) (P02791 2-175 limits assumed): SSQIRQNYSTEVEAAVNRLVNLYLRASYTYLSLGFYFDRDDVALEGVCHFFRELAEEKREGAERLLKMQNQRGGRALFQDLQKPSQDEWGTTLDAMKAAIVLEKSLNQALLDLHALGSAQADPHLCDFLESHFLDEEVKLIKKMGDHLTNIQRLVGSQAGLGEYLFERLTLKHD
Sequence of Tumor susceptibility gene 101 protein (Homo sapiens) (Q99816 whole entry, looked up, the tested form may be a part): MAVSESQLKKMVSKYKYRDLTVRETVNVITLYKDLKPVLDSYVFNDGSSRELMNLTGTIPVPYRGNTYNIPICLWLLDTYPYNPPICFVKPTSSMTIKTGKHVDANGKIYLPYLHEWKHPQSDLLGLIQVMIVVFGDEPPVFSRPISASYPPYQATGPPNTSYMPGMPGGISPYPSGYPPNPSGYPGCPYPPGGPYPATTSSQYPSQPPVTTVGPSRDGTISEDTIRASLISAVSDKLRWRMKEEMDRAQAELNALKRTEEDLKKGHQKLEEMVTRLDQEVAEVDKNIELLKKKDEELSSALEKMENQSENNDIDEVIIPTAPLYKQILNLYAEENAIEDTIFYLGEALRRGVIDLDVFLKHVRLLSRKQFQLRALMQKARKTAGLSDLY
Sequence of Voltage-gated inwardly rectifying potassium channel KCNH2 (Homo sapiens) (Q12809 whole entry, looked up): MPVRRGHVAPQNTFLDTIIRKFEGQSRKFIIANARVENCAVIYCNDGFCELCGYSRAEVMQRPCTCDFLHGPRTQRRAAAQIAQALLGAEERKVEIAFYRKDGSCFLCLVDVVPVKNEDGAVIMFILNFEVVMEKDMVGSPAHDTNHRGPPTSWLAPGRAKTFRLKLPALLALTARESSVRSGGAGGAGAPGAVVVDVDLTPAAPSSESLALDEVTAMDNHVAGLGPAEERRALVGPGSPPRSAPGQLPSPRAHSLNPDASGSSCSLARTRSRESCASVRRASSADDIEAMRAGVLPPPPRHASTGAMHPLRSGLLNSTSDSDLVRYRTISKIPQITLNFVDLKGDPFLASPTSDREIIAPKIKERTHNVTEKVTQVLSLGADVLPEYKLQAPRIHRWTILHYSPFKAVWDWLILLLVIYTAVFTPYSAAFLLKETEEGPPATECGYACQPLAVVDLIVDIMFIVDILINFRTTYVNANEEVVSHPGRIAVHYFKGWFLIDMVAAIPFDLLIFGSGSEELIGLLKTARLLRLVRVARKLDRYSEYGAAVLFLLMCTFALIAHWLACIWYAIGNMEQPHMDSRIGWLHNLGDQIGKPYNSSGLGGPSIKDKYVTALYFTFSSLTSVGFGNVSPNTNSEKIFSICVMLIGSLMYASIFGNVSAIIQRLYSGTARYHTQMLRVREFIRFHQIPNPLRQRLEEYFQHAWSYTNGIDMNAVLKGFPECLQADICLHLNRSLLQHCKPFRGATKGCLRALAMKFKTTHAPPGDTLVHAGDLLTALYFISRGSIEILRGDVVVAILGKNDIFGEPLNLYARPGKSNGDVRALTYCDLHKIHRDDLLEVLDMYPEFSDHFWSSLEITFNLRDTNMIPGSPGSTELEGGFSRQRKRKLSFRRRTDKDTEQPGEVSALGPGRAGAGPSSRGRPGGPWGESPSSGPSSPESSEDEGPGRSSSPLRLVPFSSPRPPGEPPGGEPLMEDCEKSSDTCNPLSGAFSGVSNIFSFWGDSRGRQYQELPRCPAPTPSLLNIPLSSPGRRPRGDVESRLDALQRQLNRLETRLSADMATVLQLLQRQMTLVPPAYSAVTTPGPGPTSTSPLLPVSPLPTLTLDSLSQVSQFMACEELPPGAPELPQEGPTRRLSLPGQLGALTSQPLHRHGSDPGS
Sequence of Galactokinase (Homo sapiens) (P51570 whole entry, looked up): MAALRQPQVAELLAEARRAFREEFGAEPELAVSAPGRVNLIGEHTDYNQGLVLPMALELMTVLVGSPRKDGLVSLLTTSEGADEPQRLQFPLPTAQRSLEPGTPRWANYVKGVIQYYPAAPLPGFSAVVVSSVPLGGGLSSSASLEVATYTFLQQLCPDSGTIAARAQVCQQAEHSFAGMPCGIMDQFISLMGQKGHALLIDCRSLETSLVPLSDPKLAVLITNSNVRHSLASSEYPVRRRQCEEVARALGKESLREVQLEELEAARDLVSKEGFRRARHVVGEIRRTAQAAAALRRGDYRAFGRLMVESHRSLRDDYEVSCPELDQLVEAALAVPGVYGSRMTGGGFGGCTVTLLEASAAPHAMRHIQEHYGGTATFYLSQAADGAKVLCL
Sequence of Thyrotropin receptor (Homo sapiens) (P16473 whole entry, looked up): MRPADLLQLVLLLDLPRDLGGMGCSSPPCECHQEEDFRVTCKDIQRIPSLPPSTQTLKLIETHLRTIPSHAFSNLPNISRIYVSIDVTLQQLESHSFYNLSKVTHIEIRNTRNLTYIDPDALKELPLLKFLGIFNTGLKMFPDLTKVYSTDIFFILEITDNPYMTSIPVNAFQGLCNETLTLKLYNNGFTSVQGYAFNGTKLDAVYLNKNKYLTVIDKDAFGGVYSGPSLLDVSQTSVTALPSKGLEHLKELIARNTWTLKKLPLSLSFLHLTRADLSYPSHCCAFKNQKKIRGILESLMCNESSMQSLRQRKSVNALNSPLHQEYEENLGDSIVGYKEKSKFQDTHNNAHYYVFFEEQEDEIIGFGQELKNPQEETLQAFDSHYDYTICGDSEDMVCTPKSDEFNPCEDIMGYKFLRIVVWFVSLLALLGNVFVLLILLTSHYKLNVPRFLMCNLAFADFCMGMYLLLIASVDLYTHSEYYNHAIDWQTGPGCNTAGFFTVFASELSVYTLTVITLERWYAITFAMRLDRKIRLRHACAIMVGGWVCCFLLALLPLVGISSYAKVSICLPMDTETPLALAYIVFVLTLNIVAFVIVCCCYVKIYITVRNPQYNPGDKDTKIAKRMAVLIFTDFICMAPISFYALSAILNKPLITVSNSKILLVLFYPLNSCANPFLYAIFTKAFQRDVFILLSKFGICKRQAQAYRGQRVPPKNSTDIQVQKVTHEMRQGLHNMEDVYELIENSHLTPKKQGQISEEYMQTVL
Sequence of M-phase phosphoprotein 8 (Homo sapiens) (Q99549 whole entry, looked up): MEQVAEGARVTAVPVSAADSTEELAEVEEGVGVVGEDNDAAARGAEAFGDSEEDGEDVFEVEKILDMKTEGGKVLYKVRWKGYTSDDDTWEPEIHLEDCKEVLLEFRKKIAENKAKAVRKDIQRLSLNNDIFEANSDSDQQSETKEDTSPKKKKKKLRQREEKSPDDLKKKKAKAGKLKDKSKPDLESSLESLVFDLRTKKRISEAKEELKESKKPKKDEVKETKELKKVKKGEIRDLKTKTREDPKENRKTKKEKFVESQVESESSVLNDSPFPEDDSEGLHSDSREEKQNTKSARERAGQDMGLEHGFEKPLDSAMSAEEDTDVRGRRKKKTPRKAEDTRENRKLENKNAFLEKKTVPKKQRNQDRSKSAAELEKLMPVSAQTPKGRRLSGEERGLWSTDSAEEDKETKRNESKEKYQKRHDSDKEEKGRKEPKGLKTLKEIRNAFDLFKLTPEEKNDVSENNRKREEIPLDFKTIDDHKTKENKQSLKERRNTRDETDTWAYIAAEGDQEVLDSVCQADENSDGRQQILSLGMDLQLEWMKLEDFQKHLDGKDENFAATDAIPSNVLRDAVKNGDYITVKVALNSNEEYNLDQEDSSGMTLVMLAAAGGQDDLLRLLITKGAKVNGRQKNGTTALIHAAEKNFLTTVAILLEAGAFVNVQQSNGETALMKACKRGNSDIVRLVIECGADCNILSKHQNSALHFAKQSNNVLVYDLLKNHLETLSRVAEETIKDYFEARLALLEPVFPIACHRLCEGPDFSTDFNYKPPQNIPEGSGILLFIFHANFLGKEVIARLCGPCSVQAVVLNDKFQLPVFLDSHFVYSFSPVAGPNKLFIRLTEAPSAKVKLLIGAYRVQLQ
Sequence of ATP-dependent DNA helicase Q1 (Homo sapiens) (P46063 whole entry, looked up): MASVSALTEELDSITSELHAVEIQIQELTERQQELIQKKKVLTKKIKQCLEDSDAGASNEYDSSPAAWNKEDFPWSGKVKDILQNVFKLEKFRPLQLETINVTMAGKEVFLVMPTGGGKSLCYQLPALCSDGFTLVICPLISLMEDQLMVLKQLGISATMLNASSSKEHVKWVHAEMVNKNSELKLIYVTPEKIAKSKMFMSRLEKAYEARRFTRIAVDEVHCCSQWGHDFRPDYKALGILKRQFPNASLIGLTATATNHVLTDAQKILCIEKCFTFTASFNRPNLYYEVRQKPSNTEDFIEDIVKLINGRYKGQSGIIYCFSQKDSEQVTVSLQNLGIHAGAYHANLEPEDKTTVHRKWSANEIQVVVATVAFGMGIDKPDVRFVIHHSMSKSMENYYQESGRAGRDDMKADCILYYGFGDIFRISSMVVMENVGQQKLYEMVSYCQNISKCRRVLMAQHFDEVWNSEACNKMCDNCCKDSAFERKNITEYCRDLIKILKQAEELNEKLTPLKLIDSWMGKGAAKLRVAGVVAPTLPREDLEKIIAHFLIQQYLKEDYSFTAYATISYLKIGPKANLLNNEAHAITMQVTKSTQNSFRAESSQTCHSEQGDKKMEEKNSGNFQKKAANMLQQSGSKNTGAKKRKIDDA
Sequence of Thyrotropin-releasing hormone receptor (Homo sapiens) (P34981 whole entry, looked up): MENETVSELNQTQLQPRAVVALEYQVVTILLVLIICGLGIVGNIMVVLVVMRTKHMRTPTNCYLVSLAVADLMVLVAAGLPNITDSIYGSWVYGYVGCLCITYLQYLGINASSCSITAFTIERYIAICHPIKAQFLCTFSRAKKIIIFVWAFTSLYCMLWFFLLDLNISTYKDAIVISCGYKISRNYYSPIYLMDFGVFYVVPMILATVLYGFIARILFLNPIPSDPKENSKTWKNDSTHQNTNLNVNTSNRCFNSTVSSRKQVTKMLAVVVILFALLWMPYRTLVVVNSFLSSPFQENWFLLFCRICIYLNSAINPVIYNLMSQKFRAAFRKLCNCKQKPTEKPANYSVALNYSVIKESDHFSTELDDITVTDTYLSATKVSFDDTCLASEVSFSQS

C=CCN1CCC2(C)c3cc(O)ccc3CC1C2C (centres undefined)
inactive: outcome [1] | activity change, negative = inhibition ([2]; at 57.5 µM (top of the series)) -2.86% | Potency [3] | outcome [4] | Potency [7] | Potency [9] | outcome [10] | Potency [11] | Potency [12] | Potency [13] | Potency [14] | Potency [15] | outcome [16] | outcome [17] | activation [18] 1.19% | outcome [19] | Potency [20] | Potency [21] | outcome [22] | outcome [23] | Potency [24] | Potency [25] | Potency [26] | Potency [27]
24.1%: max response ([2]; measured here: cell count channel max response)
active: Potency [5] 7.08 µM | Potency [6] 12.6 µM | Potency [8] 5.62 µM
21.8%: max response ([2]; measured here: lipid channel max response)
